Some test systems named below: HCT-15 colon; HT29 colon; SNB-75 CNS; SNB-19 CNS; U251 CNS; PC-3 prostate; SK-MEL-5 melanoma; UACC-62 melanoma; LOX IMVI melanoma; SK-MEL-28 melanoma.
Test in all cases: NCI-60 one-dose screen, 48 h (100 = growth as untreated, 0 = no growth, -100 = all killed)
Common to all, as to conditions: 10 µM unless noted

Compounds without any hit were thinned out: in the full panel of roughly 83,000, 20% have a hit.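 Growth was measured after 48 h exposure to one concentration of compound in 96-well plates. Values under 10 count as active.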 Values without a mark were called inactive. Activity calls are given as the source filed them.

Consider `COc1cc(NS(C)(=O)=O)ccc1Cc1c2ccccc2nc2ccccc12`, for which the growth is 18.3% with HCT-15 colon; 8.23% (active) in the assay with HT29 colon; 21.4% in the assay with SNB-75 CNS; 25.9% in the assay with SNB-19 CNS; 18.7% in the assay with U251 CNS; 55.2% in the assay with PC-3 prostate. The growth is 8.33% (active) in the assay on SK-MEL-5 melanoma, 26.1% in the assay on UACC-62 melanoma, -26.2% (active) in the assay with LOX IMVI melanoma and 50.7% with SK-MEL-28 melanoma.

`C=CCn1c(SCC(=O)Nc2ccc(/C(C)=N\O)cc2)nnc1-c1cc(-c2ccc(OC)cc2)nc2ccccc12`: the growth in the assay with HCT-15 colon is 36.3%; in the assay on HT29 colon, 42%; with SNB-75 CNS, 57.4%; with SNB-19 CNS, 44.5%; in the assay with U251 CNS, 29.8%; with PC-3 prostate, 29.9%. Further, the growth in the assay on SK-MEL-5 melanoma was 36.4%; with UACC-62 melanoma, 37.7%; in the assay with LOX IMVI melanoma, -65.4% (active); with SK-MEL-28 melanoma it was 61.7%.

Take `O=C(O)c1ccc(-n2cc(/C=N/Nc3ccccc3F)c(-c3ccc(O)cc3)n2)cc1`: the growth in the assay on HCT-15 colon is 73.1%; in the assay with HT29 colon, 101%; in the assay on SNB-75 CNS it was 82.8%; with SNB-19 CNS it was 95.2%; in the assay with U251 CNS, 86.9%; in the assay with PC-3 prostate it was 74.8%. For the same compound, the growth in the assay on SK-MEL-5 melanoma was 78%; with UACC-62 melanoma it was 46.5%; in the assay on LOX IMVI melanoma, 37%; with SK-MEL-28 melanoma, 97.1%.

On to `CN(C)c1ccc(/C=N/n2c(-c3cc(F)c(Cl)cc3Cl)nn(CN3CCOCC3)c2=S)cc1`, for which the growth is 103% in the assay with HCT-15 colon; 110% in the assay on HT29 colon; 97.7% with SNB-75 CNS; 99.4% with SNB-19 CNS; 89% in the assay on U251 CNS; 103% in the assay on PC-3 prostate. In addition, the growth in the assay with SK-MEL-5 melanoma was 92.3%; with UACC-62 melanoma, 94.8%; with LOX IMVI melanoma it was 96.1%; in the assay on SK-MEL-28 melanoma, 108%.

As for `COc1ccc(CCNC=O)cc1OC`, the growth in the assay with HCT-15 colon was 103%; with HT29 colon, 114%; with SNB-75 CNS, 80.7%; with SNB-19 CNS, 92.4%; in the assay on U251 CNS it was 110%; in the assay on PC-3 prostate it was 100%. The growth with SK-MEL-5 melanoma is 95.5%; with UACC-62 melanoma, 103%; in the assay with LOX IMVI melanoma, 98.1%; in the assay with SK-MEL-28 melanoma, 106%.

On to `O=C(Nc1ccc(-n2cc(-c3ccncc3)c(-c3ccc(O)c(Cl)c3)n2)cc1)Nc1cccc(Cl)c1Cl`, for which the growth is 43.1% with HCT-15 colon; 1.45% (active) in the assay on HT29 colon; 72.5% in the assay on SNB-75 CNS; 71.9% with SNB-19 CNS; 39.7% in the assay with U251 CNS; 29% in the assay with PC-3 prostate. Moreover, the growth in the assay on SK-MEL-5 melanoma is 31.2%; in the assay on UACC-62 melanoma, 89.5%; with LOX IMVI melanoma, 52.8%; with SK-MEL-28 melanoma it was 60.3%.

As to `CCC1S/C(=N\N=C(/C)c2cc3ccccc3o2)N(c2ccccc2)C1=O` (stereo not given), the growth was 107% in the assay on HCT-15 colon; 98% in the assay with HT29 colon; 102% in the assay on SNB-75 CNS; 100% in the assay with SNB-19 CNS; 96.7% with U251 CNS; 81.7% in the assay with PC-3 prostate. Besides, the growth with SK-MEL-5 melanoma is 83.9%; in the assay on UACC-62 melanoma, 79.5%; with LOX IMVI melanoma, 93.7%; in the assay on SK-MEL-28 melanoma, 114%.

With `Nc1ncnc2c1c(C(F)(F)F)cn2[C@@H]1O[C@H](CO)[C@@H](O)[C@H]1O`, the growth with HCT-15 colon is 4.22% (active); in the assay with HT29 colon it was 1.42% (active); with SNB-75 CNS it was -35.1% (active); in the assay with SNB-19 CNS, 14.6%; in the assay with U251 CNS, 3.73% (active); with PC-3 prostate it was 12.1%. In addition, the growth with SK-MEL-5 melanoma is -32.1% (active); with UACC-62 melanoma it was -38.6% (active); in the assay with LOX IMVI melanoma it was 6.25% (active); in the assay on SK-MEL-28 melanoma, 1.5% (active).

In the case of `COc1ccc(C[C@H](N)C(=O)N[C@@H]2[C@@H](CO)OC(n3cnc4c(N(C)C)ncnc43)[C@@H]2O)cc1` (stereo not given in full), the growth in the assay with HCT-15 colon is 71.6%; in the assay with HT29 colon, -63.8% (active); in the assay with SNB-75 CNS it was -40.7% (active); in the assay with SNB-19 CNS, -4.27% (active); in the assay on U251 CNS, -91.6% (active); in the assay with PC-3 prostate, -6.6% (active). Also, the growth was -96.6% (active) with SK-MEL-5 melanoma, -81.3% (active) with UACC-62 melanoma, -61.9% (active) in the assay on LOX IMVI melanoma and -64.4% (active) with SK-MEL-28 melanoma.

As for `COc1ccc(C(=O)NC(=O)Nc2ccc3c(c2)NC(=O)/C3=C\c2[nH]c(C)c(C(=O)O)c2C)c(F)c1`, the growth was 47.8% with HCT-15 colon; 16.5% in the assay on HT29 colon; 30.4% in the assay on SNB-75 CNS; 79.3% in the assay with SNB-19 CNS; 32.1% with U251 CNS; 40.2% in the assay on PC-3 prostate. Moreover, the growth in the assay with SK-MEL-5 melanoma is 28.2%; in the assay with UACC-62 melanoma it was 38.3%; with LOX IMVI melanoma, 52.4%; in the assay on SK-MEL-28 melanoma, 57.9%.

Turning to `C=CC(=O)NC(=O)Nc1ccccc1Cl`, the growth with HCT-15 colon was 67.9%; in the assay with HT29 colon, 70.2%; in the assay with SNB-75 CNS, 83.8%; with SNB-19 CNS, 72.5%; in the assay on U251 CNS, 81.7%; in the assay on PC-3 prostate it was 78.2%. Further, the growth in the assay with SK-MEL-5 melanoma was 96.6%; in the assay on UACC-62 melanoma it was 93.4%; in the assay with LOX IMVI melanoma, 86.1%; in the assay on SK-MEL-28 melanoma, 109%.

For the compound `O=S(=O)(CCN1CCOCC1)Nc1cc(-c2ccc3ncnc(Nc4ccc(F)c(Cl)c4)c3c2)cnc1Cl`, the growth is 16.2% with HCT-15 colon; 14.6% in the assay on HT29 colon; -20.7% (active) in the assay with SNB-75 CNS; 5.93% (active) in the assay with SNB-19 CNS; 13.5% in the assay on U251 CNS; 13.4% in the assay with PC-3 prostate. For the same compound, the growth was -5.68% (active) in the assay on SK-MEL-5 melanoma, -16.4% (active) in the assay on UACC-62 melanoma, 4.23% (active) with LOX IMVI melanoma and 2.15% (active) in the assay on SK-MEL-28 melanoma.

For `CC(/C=C/C=C(\C)[C@H](O)[C@H](C)C(=O)O[C@H]1C[C@H](C)C=C2C=C[C@@]3(C)O[C@@H](O)CC(=O)[C@]3(C)[C@H]21)=C\C=C\C(=O)O`, the growth in the assay with HCT-15 colon was 17.3%; in the assay with HT29 colon, 0.326% (active); in the assay on SNB-75 CNS, -14.2% (active); with SNB-19 CNS it was -0.761% (active); in the assay on U251 CNS it was -3.9% (active); in the assay with PC-3 prostate, 7.61% (active). The growth is -69% (active) in the assay on SK-MEL-5 melanoma, -32% (active) in the assay with UACC-62 melanoma, 6.81% (active) with LOX IMVI melanoma and -0.848% (active) in the assay on SK-MEL-28 melanoma.
